TRPM1 prom inh: inhibitors of MITF-dependent TRPM1 promoter reporter, primary screen, cell-based, SK-MEL-5, single point, luciferase; 330,000 compounds, 0.83% hits; SK-MEL-5 TRPM1 promoter luciferase, 24 h; inhibition, % at 12.5 µM;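 active means mean inhibition across replicates of 60% or more, whatever share of single replicates reaches that level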
Peg3 prom inh: Peg3 promoter-driven luciferase inhibitors, primary screen, cell-based, HeLa, luciferase luminescence | HeLa PEG-Prom luciferase reporter, overnight | inhibition, % at 20 µM | 360,000 compounds, 1.7% hits;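 active means inhibition of at least 50% at 20 µM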
HIF-2a block: HIF-2a reporter inhibitors, primary screen, luminescence, 786-0 RCC cells; 786-0 RCC cells HIF-2a reporter, luciferase luminescence, overnight; inhibition, % at 18.8 µM; 360,000 compounds, 0.72% hits; AID 624352, 2012;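 active means inhibition of the luminescence signal of 40% or more relative to plate controls, in a single-dose primary screen at 18.75 µM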
CF NFkB block: inhibitors of PAF-induced NF-kB signaling, primary screen, cell-based, GFP fluorescence, uHTS | KKLEB NF-kB-GFP reporter, GFP fluorescence overnight | inhibition, % at 5 µM | 360,000 compounds, 0.86% hits;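 active means at least 50% inhibition at 5 µM, scaled per plate between neutral and stimulator controls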;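 further: PAF is a Pseudomonas aeruginosa culture filtrate used as stimulus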
ABHD5-PLIN5 inh: ABHD5-PLIN5 interaction inhibitors, primary screen, cell lysate, split luciferase complementation, luminescence. inhibition, % at 4 µM. 360,000 compounds, 0.78% hits. Split G. princeps luciferase complementation, 4 h. Perilipin-5 (Homo sapiens) + 1-acylglycerol-3-phosphate O-acyltransferase ABHD5 (Homo …. AID 602281, 2012;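 active means inhibition above the mean inhibition across every tested compound plus 3 SD, cut at about 22% in these data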
KKLEB tox: cytotoxicity in KKLEB CF airway cells, primary screen, cytotoxicity control for CF NF-kB inhibitor project, cell-based, uHTS, fluorescence assay plates; KKLEB CF airway cells viability, ATPlite luminescence, overnight; active compounds read low; cells stimulated with P. aeruginosa culture filtrate; activity change (cytotoxicity), % at 5 µM; 360,000 compounds, 0.36% hits;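 active means corrected activity change at or below -50% at 5 µM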
Each line names hits and unclear results; the compound was inactive in the other large screens; ! = repeats disagree. Hits are enriched below; roughly 3.1% of the tested compounds scored in any of these assays.

O=C(Nc1ccc(N2CCN(C(=O)c3ccco3)CC2)c(Cl)c1)c1cc2ccccc2o1	TRPM1 prom inh 70, Peg3 prom inh 100
CN(C)CC(CCC(CN(C)C)C(=O)c1ccccc1)C(=O)c1ccccc1 (centres undefined)	TRPM1 prom inh 97, Peg3 prom inh 109, HIF-2a block 94, CF NFkB block 90, ABHD5-PLIN5 inh 41, KKLEB tox -61
C/C(=N\NC(=O)c1cc2ccccc2cc1O)c1ccccn1	TRPM1 prom inh 74
Cc1ccc(OCC(=O)NC2CCS(=O)(=O)C2)c([N+](=O)[O-])n1 (centres undefined)	none
COc1ccc2nc(/C(C#N)=C\c3ccc(Oc4ccc([N+](=O)[O-])cn4)cc3)[nH]c2c1	Peg3 prom inh 81.2
O=C(O)Cc1c(C(=O)O)nnn1-c1ccc(Cl)cc1Cl	none
COc1ccc(S(=O)(=O)Nc2ccc(N3CCOCC3)nc2)cc1	none
O=C(CN(C1CCCCC1)S(=O)(=O)c1ccc(F)cc1)NCC1CCCO1 (centres undefined)	TRPM1 prom inh 86, Peg3 prom inh 98, CF NFkB block 91, KKLEB tox -95
Oc1cccc2cc(Nc3ccccc3)cnc12	none (no result: TRPM1 prom inh)
O=C(O)CC1NC(=S)N(Cc2ccccc2)C1=O (centres undefined)	Peg3 prom inh 52 (no result: TRPM1 prom inh)
CCOc1ccccc1N(C(=O)Nc1ccc(Cl)cc1)C1=NC(C)CS1 (centres undefined)	none
O=[N+]([O-])c1cc(CS(=O)(=O)Oc2ccc(Cl)cc2)c(O)c([N+](=O)[O-])c1	none
CC1(C(=O)Nc2ccc3ccccc3c2)CCC(=O)N1C1CC1 (centres undefined)	none (no result: TRPM1 prom inh)
CCc1nnc(SCC(=O)Nc2ccccc2Cl)nc1CC	none
CN(Cc1c(C(=O)N/N=C/c2ccccc2O)nnn1-c1nonc1N)C1CCCCC1	Peg3 prom inh 58.9 (no result: TRPM1 prom inh)
Cc1ccccc1N(C(=O)c1snc(C(N)=O)c1N)C(C)C(=O)NC1CCCCC1 (centres undefined)	none
CCN(CC)S(=O)(=O)c1ccc(-c2nnc(SCC(=O)N3CCc4ccccc43)o2)cc1	Peg3 prom inh 52.2
COc1ccc2[nH]c(=O)c(CN(Cc3cccs3)S(=O)(=O)c3c(C)ccc4nsnc34)cc2c1	Peg3 prom inh 59.4, CF NFkB block 96.7
COC(=O)c1ccc(COc2ccc(/C=C(\C#N)c3nc4ccccc4[nH]3)cc2OC)o1	none
CCc1cc(C(=O)N/N=C/c2ccc(O)cc2O)c2ccccc2n1	TRPM1 prom inh 68.4, Peg3 prom inh 51.7
O=C(Nc1cccc([N+](=O)[O-])c1)c1cc2ccccc2cc1O	CF NFkB block 60, KKLEB tox -52
Cc1ccc(S(=O)(=O)c2ccc([N+](=O)[O-])o2)cc1	TRPM1 prom inh 95.5, Peg3 prom inh 104.9, HIF-2a block 89.1, CF NFkB block 77.8, ABHD5-PLIN5 inh 84.6, KKLEB tox -88.8
CSC1=NC(=O)/C(=C\c2cccc3ccccc23)S1	Peg3 prom inh 56
O=C(Cn1nnc(-c2ccccc2)n1)N/N=C/c1cc([N+](=O)[O-])ccc1O	none
COc1cc(C=NNC(=O)c2ccc(NS(=O)(=O)c3cccs3)cc2)cc(Br)c1O	none
O=C1C(=O)c2cccnc2-c2ncccc21	Peg3 prom inh 102, HIF-2a block 90, CF NFkB block 90, ABHD5-PLIN5 inh 101, KKLEB tox -83 (no result: TRPM1 prom inh)
CCCSc1nnc(CNS(=O)(=O)c2ccc(C)cc2)n1C	ABHD5-PLIN5 inh 22
CCS(=O)(=O)c1ccc(OC)c(N=Nc2ccc(O)c3ncccc23)c1	none
CS(=O)(=O)c1ccc(C(=O)OCC(=O)N2CCN(CCC3CCCCC3)CC2)cc1[N+](=O)[O-]	Peg3 prom inh 97, HIF-2a block 80, CF NFkB block 101, KKLEB tox -85 (no result: TRPM1 prom inh)
CCCC1O[C@@H]2CC3C4CCC5=CC(=O)C=C[C@]5(C)C4C(OC(C)=O)C[C@]3(C)[C@]2(C(=O)COC(C)=O)O1 (some centres undefined)	none
COc1ccc(CC2(CO)CCN(Cc3ccc4nsnc4c3)CC2)cc1	none
O=S(=O)(Nc1ccc(O)c2ccccc12)c1ccc(F)cc1	CF NFkB block 84
Cc1ccc(-c2cc(C(=O)Nc3cc(C(=O)O)ccc3C)c3ccccc3n2)cc1	none
Cc1ccc(/C=C2\C(=O)ON=C2c2ccccc2)o1	none
O=c1c(Cl)c2oc3ccccc3nc-2c2ccccc12	TRPM1 prom inh 63
COc1ccc(CC(=O)OCC(=O)Nc2cccc(C(C)=O)c2)cc1OC	none
COc1cc2nc(NCC3CCCO3)n3nc(-c4cccnc4)nc3c2cc1OC (centres undefined)	Peg3 prom inh 54.7
CCN1CCN(c2ccc(S(=O)(=O)N3CCCCC3)cc2NC(=O)c2ccc(F)cc2)CC1	none
CC(C)CC(N)c1csc(Nc2cc(Oc3ccccc3)ncn2)n1 (centres undefined)	Peg3 prom inh 63 (no result: TRPM1 prom inh)
Cc1ccc(CN2C(=O)CSC2c2ccc(F)cc2)cc1 (centres undefined)	none
Cc1oc(-c2ccc3c(c2)OCCO3)cc1C(=O)NC(CCC(=O)O)C(=O)O (centres undefined)	none
COC(=O)C1(CCSC)NC(c2ccc(O)c(OC)c2)C2C(=O)N(c3ccc(C)cc3)C(=O)C21 (centres undefined)	none
COc1cc(/C=C2/C(=O)c3cccc([N+](=O)[O-])c3C2=O)c(Br)cc1O	Peg3 prom inh 110, HIF-2a block 96
COc1ccc(-c2cc(=O)oc3c(C)c(OC(C)C(C)=O)ccc23)cc1 (centres undefined)	Peg3 prom inh 52
COc1ccc(CC(NC(C)=O)C(=O)NC2CCN(C(=O)c3cc(OC)c(OC)c(OC)c3)CC2)cc1 (centres undefined)	none
CCN(Cc1ccccc1)C(=O)CN1C(=O)NC2(CC(C)CC(C)(C)C2)C1=O (centres undefined)	none
COc1ccc(-n2c(=S)[nH]c3cc(C(=O)Nc4ccc(OC)c(OC)c4)ccc3c2=O)cc1	KKLEB tox -70
COc1ccc(OC)c(S(=O)(=O)Nc2ccc(O)c3ccccc23)c1	Peg3 prom inh 67, CF NFkB block 64
CCCCCCCN(C(=O)CCl)c1cccc(C)c1	CF NFkB block 78, KKLEB tox -87
NC(=O)C1CCN(C(=O)/C=C/c2ccccc2[N+](=O)[O-])CC1	none
Cc1ccc(C2/C(=C(/O)c3ccc(Br)cc3)C(=O)C(=O)N2Cc2ccco2)o1 (centres undefined)	ABHD5-PLIN5 inh 22.9
Cc1onc(-c2c(Cl)cccc2Cl)c1C(=O)c1c[nH]c(C(=O)NCC2CCCO2)c1 (centres undefined)	none
CCOC(=O)N1C(=O)[C@@](CC)(c2ccccc2)N1C(=O)OCC	TRPM1 prom inh 74.8

Source: PubChem BioAssay (several laboratories)
